High-throughput results as filed in PubChem BioAssay.
Shown are actives, neighbours in structure and some others; about 12% of the full set was active somewhere.
PLK1 PBD block – PLK1 (human) polo-box domain binding inhibition; P53350; Plk1 PBD binding of FITC phosphopeptide, fluorescence polarization; Potency, µM, without a hit: max response, negative = inhibition, usual class: inhibitors; actives 2.8% (n = 360,000); also: potency is read from the fitted curve at half-maximal effect; series mostly up to about 57 µM; % is scaled to controls: 0 for no effect and ±100 for the full control effect; nearly all actives have a fitted effect of over 65% in size
HP1b chromo inh – HP1-beta chromodomain-methylated histone interaction inhibition | P83916 | actives 0.56% (n = 390,000) | AID 540317 | AlphaScreen HP1-beta / biotin-H3K9me3 peptide binding | Potency, µM (titrated, usually from 114 µM), inactives show top-dose activity change, negative = inhibition, actives largely listed as inhibitors; also: potency is read from the fitted curve at half-maximal effect; nearly all actives have a fitted effect of over 70% in size
Target sequence (P83916 whole entry, looked up): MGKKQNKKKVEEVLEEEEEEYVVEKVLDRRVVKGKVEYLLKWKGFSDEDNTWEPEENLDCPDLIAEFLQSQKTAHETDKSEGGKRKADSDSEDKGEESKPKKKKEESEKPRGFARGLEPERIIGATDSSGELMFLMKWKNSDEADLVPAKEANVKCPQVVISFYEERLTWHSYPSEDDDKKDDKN
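HP1-beta protein (50 nM final) preincubated 30 min at room temperature with biotinylated H3(1-18)K9me3 peptide (50 nM) in PBS pH 7.4, 0.01% Tween-20, then compound added for 30 min. AlphaScreen streptavidin donor/nickel chelate acceptor beads (10 ug/mL final), 30 min dark, luminescence read.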
JMJD2A Tudor inh – inhibitors of human JMJD2A Tudor domain | O75164 | actives 4.4% (n = 390,000) | AID 504339 | AlphaScreen JMJD2A-Tudor / H3K4me3 peptide binding | Potency, µM (doses to about 114 µM), without a hit: at the top dose activity change, negative = inhibition, usual class: inhibitors; also: potency is read from the fitted curve at half-maximal effect; % is scaled to controls: 0 for no effect and ±100 for the full control effect; nearly all actives have a fitted effect of over 50% in size
BAZ2B inh – inhibitors of human BAZ2B bromodomain; AlphaScreen BAZ2B-H3K14Ac peptide displacement; Potency, µM (top dose mostly 114 µM), without a hit: at the highest dose activity change, negative = inhibition, hits mostly inhibitors; actives 4.4% (n = 360,000); also: potency is read from the fitted curve at half-maximal effect; % is scaled to controls: 0 for no effect and ±100 for the full control effect; nearly all actives have a fitted effect of over 60% in size
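BAZ2B (50 nM) with biotin-H3(5-23)K14Ac peptide (50 nM) in PBS pH 7.4, 0.01% Tween-20, preformed 30 min, then compound 30 min at room temperature; top concentration 110uM. AlphaScreen streptavidin donor/nickel chelate acceptor beads (10 ug/mL final), 20 min dark, signal read.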
PI5P4Ka inh – inhibitors of human PI5P4K alpha; P48426; max response, %; actives 1.2% (n = 330,000); AID 652105; PI5P4Kalpha enzyme, ADP-Glo luminescence, 60 min; stronger effect = lower value; active = max response of -50% or lower; inconclusive = between -30% and -50%; inactive = -30% or higher; also: value at the top dose of about 77 µM; % is scaled to controls: 0 for no effect and ±100 for the full control effect
Target sequence (P48426 whole entry, looked up): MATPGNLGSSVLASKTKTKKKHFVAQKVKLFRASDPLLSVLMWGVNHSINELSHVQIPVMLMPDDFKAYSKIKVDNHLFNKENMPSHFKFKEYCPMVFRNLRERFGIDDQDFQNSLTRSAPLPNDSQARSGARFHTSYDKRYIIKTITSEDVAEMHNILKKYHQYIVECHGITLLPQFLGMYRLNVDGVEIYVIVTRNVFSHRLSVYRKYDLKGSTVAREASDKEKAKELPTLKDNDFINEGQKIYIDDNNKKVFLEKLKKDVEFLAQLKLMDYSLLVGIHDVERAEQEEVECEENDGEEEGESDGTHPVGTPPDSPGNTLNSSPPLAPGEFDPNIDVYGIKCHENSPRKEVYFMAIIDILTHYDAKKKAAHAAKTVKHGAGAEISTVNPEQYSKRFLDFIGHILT
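ADP-Glo luminescence end-point read after a 60 min room-temperature kinase reaction of PI5P4Kalpha plus substrate, initiated with ATP at 5 microM final. Buffer: 0.038 M HEPES pH 7.4, EGTA, 0.1% CHAPS, 5% DMSO.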
G9a block – G9a (human) methyltransferase inhibition; G9a H3K9 monomethylation, AlphaScreen, 2 h; Potency, µM (doses to about 102 µM), without a hit: at the top dose activity, negative = inhibition, most hits filed as inhibitors; actives 8.8% (n = 350,000); Q96KQ7; also: potency is read from the fitted curve at half-maximal effect; % is scaled to controls: 0 for no effect and ±100 for the full control effect; nearly all actives have a fitted effect of over 75% in size
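Chemiluminescent proximity detection of H3K9 monomethylation, read after 10 min bead incubation in the dark. Reaction: 20 nM G9a, 500 nM biotin-H3K9 peptide, 20 uM SAM cofactor, 2 h, room temperature, following 15 min enzyme-compound preincubation.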
Numbers without * were called inactive; ? = inconclusive; · = no result given; ! = not active in a repeat; [ ] = dose if it differs, or a comment. Unless noted, calls follow the shape of the dose curve; as a rule, active = well fitted curve in the direction sought with a large enough effect; inconclusive = small, poorly fitted or top-dose-only effect, or another doubt; inactive = no such curve, though single readings can be large; an effect the other way counts as inactive or inconclusive.

SMILES	PLK1 PBD block	HP1b chromo inh	JMJD2A Tudor inh	BAZ2B inh	PI5P4Ka inh	G9a block
COc1ccc(C(C)(NC(C)=O)c2nc(-c3ccccc3OC)cs2)cc1 (configuration not stated)	-2%	·	·	·	-6	·
O=C(CNc1cccc2ccccc12)N/N=C/c1ccc([N+](=O)[O-])cc1	-6%	37%	-2%	-2%	9	8.9µM*
Cc1ccc(C(=O)NCc2cccc(C(F)(F)F)c2)cc1S(=O)(=O)N1CCCCC1	6%	28%	8%	8%	5	6%
O=C(Nc1cccc(C(F)(F)F)c1)N1CC2CCCN2c2ccccc21 (configuration not stated)	·	?	50µM*	28µM*	·	?
O=C(Nc1ccc(Cl)cc1Cl)c1ccc(Br)o1	-4%	-19%	-1%	-3%	5	18%
CCN1CCN(c2cc(C)c3cc(NC(=O)c4ccc(OC)c(OC)c4)ccc3n2)CC1	1%	11%	-33%	-28%	0	71µM*
Cc1ccc2cc(COC(=O)c3ccncc3)c(=O)[nH]c2c1	-17%	8%	-14%	12%	-13	50µM*
COc1cc(-c2nc3oc4ccccc4c(=O)c3c(=O)n2Cc2ccco2)cc(OC)c1OC	-13%	7%	3%[57.1 µM]	-2%	-5	?
CN(C)c1ccc(Sc2nnc(NC(=O)Nc3ccc(Cl)cc3Cl)s2)cc1	3%	26%	-16%	-9%	-6	28µM*
O=[N+]([O-])c1cccc(-c2n[nH]c(=S)n2-c2ccc(Br)cc2)c1	-28%	-1%	?	-37%	-8	6.3µM*
O=C(Nc1ccc(F)c(F)c1)c1ccc(-n2cncn2)c([N+](=O)[O-])c1	0%	15%	-13%	-7%	9	10%[12.7 µM]
COc1ccccc1NC(=O)CN1CCSc2ccccc21	-7%	5%	-27%	-1%	6	?
CCOC(=O)c1c(C)oc2ncnc(Nc3cccc(C(F)(F)F)c3)c12	·	36%	-15%	0%	·	-2%[59 µM]
CC(C)CCn1c(O)c(N=Nc2ccccn2)c2ccccc21	-5%	64%	-9%	-1%	21	32%[59 µM]
Cc1cc(C(F)(F)F)nn1Cc1n[nH]c(=S)n1-c1ccc(Cl)cc1	3%	32%	-31%	-3%	9	1.6µM*
C=CCn1c(-c2cccc(Cl)c2)n[nH]c1=S	-11%	6%	10µM*	5%	-13	2.8µM*
CN(c1ccccc1)S(=O)(=O)c1ccc(C(=O)Nc2nnc(C3=COCCO3)o2)cc1	?	40%	-33%	79µM*	-27	35µM*
Cc1cccc(NC(c2nnc(-c3ccccc3)o2)c2ccc(F)cc2Cl)c1C (configuration not stated)	·	-18%	-18%	-7%	·	5%[59 µM]
Cc1ccc(OCCN2CCN(CC(O)Cn3c4ccccc4c4ccccc43)CC2)cc1 (configuration not stated)	·	·	·	20µM*	·	8.9µM*
COc1ccc(C2=NOC(C(=O)Nc3ccc4c(c3)OCO4)C2)cc1OC (configuration not stated)	-10%	17%	-26%	·	-14	50µM*
Cc1cc2cc(CNC(=S)Nc3ccc(OC(F)F)cc3)ccc2[nH]1	-13%	-15%	?	45µM*	5	-20%
COc1cccc(-c2nc3c(c(SCC(=O)N4CCOCC4)n2)Cc2c(CO)cnc(C)c2O3)c1	?	19%	?	?	-2	14µM*
CC(=O)c1cnc(N(C)C)s1	-10%	76%	12%	30%	1	-12%[59 µM]
COc1ccc(NC(=O)C(Cc2ccccc2)n2cccc2)c(OC)c1 (configuration not stated)	5%	-4%[57 µM]	-26%	35µM*!	4	?
CN(Cc1ccccc1)C(=O)C1CCN(S(=O)(=O)c2ccc3nc4c(c(C(=O)O)c3c2)CCCC4)CC1	?	4%[57 µM]	-32%	50µM*	-19	?
SMILES	PLK1 PBD block	HP1b chromo inh	JMJD2A Tudor inh	BAZ2B inh	PI5P4Ka inh	G9a block
COc1cc(OC)c2ccc(=O)oc2c1C(CCN1CCCCC1)c1ccc(N(C)C)cc1 (configuration not stated)	-1%	-32%	35µM*	40µM*	-8	?
Cc1ccc(C(=O)C2CCN(S(=O)(=O)c3ccc(C(=O)O)cc3)CC2)cc1	-5%	23%	1%	-14%	7	-5%
Cc1ccc(-n2nnnc2CNC(=O)C(C)(C)C)cc1C	·	24%[57 µM]	0%	4%	·	6%[59 µM]
COc1ccc2oc(C(=O)CCC(=O)O)c(N)c2c1	1%	70%	-5%	-9%	-17	50µM*
Cc1ccc(-c2cc(C(=O)N3CCCc4ccccc43)c3ccccc3n2)cc1	-8%	9%	-26%	-35%	·	-34%[12.7 µM]
O=c1[nH]c(CSc2nnc(-c3ccncc3)n2Cc2ccco2)nc2ccccc12	0%	25%	-1%	-3%	-1	18%
CC1CCN(S(=O)(=O)c2ccc(NC(=O)CN3CCOCC3)cc2)CC1	-1%	23%	-7%	-4%	·	?
O=C(CSc1nnc2scc(-c3ccccc3)n12)Nc1nsc(-c2ccccc2)n1	-4%	20%	?	56µM*	·	?
Cc1ccc(S(=O)(=O)N2CCCc3cc(NS(=O)(=O)c4cc(F)ccc4F)ccc32)cc1	·	64%	-20%	1%	·	3%[59 µM]
CN(C)CC/C=C1/c2ccccc2Sc2c(O)cc(Cl)cc21	-7%	-22%	?	?	-2	25µM*
O=C(c1cc(COc2ccc(F)cc2Cl)on1)N1CCCCCCC1	19µM*	79%	20µM*	46%	-6	62%
O=C(CCCCCNc1nc(=S)[nH]c2ccccc12)N1CCN(c2ccccn2)CC1	·	·	·	-36%	·	?
O=C1/C(=C\c2ccc(O)cc2)SC(=S)N1c1cccnc1	-6%	-12%	?	?	-6	32µM*
CCOCCCNC(=O)CSCc1nc(-c2ccc(SC)cc2)oc1C	30µM*	-4%	-28%	-7%	6	17%[59 µM]
O=[N+]([O-])c1ccc(NCc2ccccn2)nc1	-6%	32%	-8%	8%	0	-5%[59 µM]
CC(C)CCCC(C)NC(C)C (configuration not stated)	·	·	·	·	·	-29%[12.7 µM]
O=C1CN(C(=O)CNCc2ccc(Cl)cc2)c2ccccc2N1	-10%	?	10µM*	71µM*	-8	25µM*
CC1CCCCN1C(=O)CN1C(=O)CSc2ccc(S(=O)(=O)N3CCOCC3)cc21 (configuration not stated)	?	-21%	-33%	-2%	-15	20%[59 µM]
